{"source": "PubChem BioAssay (NCATS)", "note": "Records with an inconclusive call do not appear. Values without a mark were called inactive. The source made the active and inactive calls. Calls come from the whole dose curve; as a rule, active = well fitted curve in the direction sought with a large enough effect; inconclusive = small, poorly fitted or top-dose-only effect, or another doubt; inactive = no such curve, though single readings can be large; an effect the other way counts as inactive or inconclusive. Potency is the fitted concentration of half-maximal effect."}
{"assay": "qHTS of pediatric cancer cell lines to identify multiple opportunities for drug repurposing: Primary screen for NB-EBc1 cells (AID 1347095);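 for activity change, negative = cytotoxic: plate controls were DMSO neutral control for no effect and bortezomib for full effect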", "conditions": "NB-EBc1 neuroblastoma viability, CellTiter-Glo luminescence, 48 h; series mostly up to 46 µM; activity change, negative = cytotoxic: at the top concentration", "method_in_brief": "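Primary screen of approved and investigational compounds on cells in growth media at 37 degrees C, 5% CO2. MIPE set at 11-point and NPC set at 8-point dilutions; viability scored by ATP-based luminescence at 48 hours.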", "units": {"activity change, negative = cytotoxic": "%"}}
{"smiles": "COc1cc2c(cc1O)CCC1C2CC[C@@]2(C)C1CC[C@@H]2O", "note": "(stereo partly drawn)", "Potency": "526 nM (active)"}
{"smiles": "CC(C)Oc1ccc(C(=O)N[C@H](CNC(=O)CN(C)C)Cc2ccc(-c3cn4cccc([C@H](C)O)c4n3)cc2)cc1Cl", "Potency": "372 nM (active)"}
{"smiles": "COc1cc(N2CCC(C(N)=O)CC2)ccc1Nc1nc(N)c(Cl)c(Nc2ccccc2S(=O)(=O)C(C)C)n1", "Potency": "743 nM (active)"}
{"smiles": "COc1ccc(C(C)=O)c(O)c1", "activity change, negative = cytotoxic": 13.7}
{"smiles": "NC(=NCCCCCCN=C(N)N=C(N)Nc1ccc(Cl)cc1)N=C(N)Nc1ccc(Cl)cc1", "Potency": "26400 nM (active)"}
{"smiles": "COc1ccc(S(=O)(=O)Nc2cccnc2Nc2ccc(O)cc2)cc1", "Potency": "16.6 nM (active)"}
{"smiles": "CNC(=O)c1cccc(-c2ccc3c(N4CCOC[C@H]4C)nc(N4CCOC[C@H]4C)nc3n2)c1", "Potency": "132 nM (active)"}
{"smiles": "Oc1ccc([C@@H]2Oc3ccc(O)cc3[C@@H]3CCC[C@@H]32)cc1", "Potency": "7430 nM (active)"}
{"smiles": "COc1cc(C)c(C=CC(C)=CC=CC(C)=CC(=O)O)c(C)c1C", "activity change, negative = cytotoxic": 11.4}
{"assay": "qHTS of pediatric cancer cell lines to identify multiple opportunities for drug repurposing: Primary screen for U-2 OS cells (AID 1347096); note: nearly all actives have a fitted effect of over 50% in size;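 for activity change, negative = cytotoxic: plate controls were DMSO wells for no effect and bortezomib positive control wells for full effect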", "conditions": "U-2 OS viability, CellTiter-Glo luminescence, 48 h; series mostly up to 46 µM; activity change, negative = cytotoxic: at the top concentration", "method_in_brief": "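Cells (500-1,000/well) rested 5 h, then received compounds for 48 h; metabolically active cells were measured by CellTiter-Glo luminescence. Final concentrations spanned up to 46 µM (MIPE, 11-point) or 0.59 nM-46 µM (NPC, 8-point) in primary screens, 11-point in follow-ups.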"}
{"smiles": "COc1cc2c(cc1O)CCC1C2CC[C@@]2(C)C1CC[C@@H]2O", "note": "(stereo partly drawn)", "activity change, negative = cytotoxic": "-24.4%"}
{"smiles": "C=Cc1c(C)c2cc3nc(cc4[nH]c(cc5nc(cc1[nH]2)C(C)=C5CCC(=O)O)c(CCC(=O)OC)c4C)[C@@]1(C)C3=CC=C(C(=O)OC)[C@H]1C(=O)OC", "Potency": "372 nM (active)"}
{"smiles": "N[C@H]1CN(c2c(F)cc3c(=O)c(C(=O)O)cn(C4C[C@@H]4F)c3c2Cl)CC12CC2", "note": "(stereo partly drawn)", "activity change, negative = cytotoxic": "5.71%"}
{"smiles": "CC(C)Oc1ccc(C(=O)N[C@H](CNC(=O)CN(C)C)Cc2ccc(-c3cn4cccc([C@H](C)O)c4n3)cc2)cc1Cl", "activity change, negative = cytotoxic": "-3.15%"}
{"smiles": "Nc1nc(N)c2nc(-c3cccc(O)c3)c(-c3cccc(O)c3)nc2n1", "Potency": "23500 nM (active)"}
{"smiles": "COc1cc(OC)cc(-c2ccc3ncc4ccc(=O)n(-c5ccc(N6CCNCC6)c(C(F)(F)F)c5)c4c3c2)c1", "Potency": "14800 nM (active)"}
{"smiles": "CN(N=O)C(=O)N[C@H]1C(O)OC(CO)[C@@H](O)[C@H]1O", "note": "(stereo partly drawn)", "activity change, negative = cytotoxic": "3.8%"}
{"smiles": "C[C@H](CCC(=O)O)[C@H]1CCC2C3C[C@H](O)[C@@H]4C[C@H](O)CC[C@]4(C)C3CC[C@@]21C", "note": "(stereo partly drawn)", "activity change, negative = cytotoxic": "1.11%"}
{"smiles": "COC(=O)C=CC(=O)OC", "activity change, negative = cytotoxic": "-1.08%"}
{"smiles": "COc1ccc(C(C)=O)c(O)c1", "activity change, negative = cytotoxic": "-13.8%"}
{"smiles": "O=C1NC(O)CCN1[C@@H]1O[C@H](CO)[C@H](O)[C@H]1O", "note": "(stereo partly drawn)", "activity change, negative = cytotoxic": "9.78%"}
{"smiles": "NC(=NCCCCCCN=C(N)N=C(N)Nc1ccc(Cl)cc1)N=C(N)Nc1ccc(Cl)cc1", "activity change, negative = cytotoxic": "-22.3%"}
{"smiles": "CCN(CC)Cc1ccc2cc(COC(=O)Nc3ccc(C(=O)NO)cc3)ccc2c1", "Potency": "3720 nM (active)"}
{"smiles": "NC1=N[C@H]2[C@H](CS[C@H]2CCCCC(=O)O)N1", "activity change, negative = cytotoxic": "14.4% [at 16.1 µM]"}
{"smiles": "Cn1cnc(=N)c2[nH]cnc21", "Potency": "2350 nM (active)"}
{"smiles": "COc1cc2c(Nc3ccc(Cl)c(Cl)c3F)ncnc2cc1OCC1C[C@@H]2CN(C)C[C@H]2C1", "Potency": "18700 nM (active)"}
{"smiles": "Oc1ccc([C@@H]2Oc3ccc(O)cc3[C@@H]3CCC[C@@H]32)cc1", "activity change, negative = cytotoxic": "-4.22%"}
{"smiles": "C=C1C(=CC=C2CCC[C@]3(C)[C@@H]([C@H](C)CCCC(C)(C)O)CC[C@@H]23)C[C@@H](O)C[C@@H]1O", "Potency": "18700 nM (active)"}
{"smiles": "COc1cc(C)c(C=CC(C)=CC=CC(C)=CC(=O)O)c(C)c1C", "activity change, negative = cytotoxic": "18.9%"}
{"smiles": "NC(=O)c1ncn([C@@H]2O[C@H](CO)[C@@H](O)[C@@H]2O)c1O", "activity change, negative = cytotoxic": "4.62%"}
{"smiles": "COc1cccc2c1C(=O)c1c(O)c3c(c(O)c1C2=O)C[C@@](O)(C(C)=O)C[C@H]3O[C@H]1C[C@H](N)[C@H](O)[C@H](C)O1", "Potency": "118 nM (active)"}
{"smiles": "O=C(Nc1cccc(Nc2ncc(Br)c(NCCc3cnc[nH]3)n2)c1)N1CCCC1", "activity change, negative = cytotoxic": "9.59%"}
{"smiles": "CC(=O)NC(CS)C(=O)O", "note": "(stereo not drawn)", "activity change, negative = cytotoxic": "0.546%"}
{"smiles": "O=C1NC(=O)C(=Cc2ccc3nccc(-c4ccncc4)c3c2)S1", "Potency": "1870 nM (active)"}
